Screens as filed in PubChem.
SUMO HTRF inh = inhibitors of in vitro SUMOylation cascade, primary screen, biochemical, HTRF, uHTS. AID 2006, 2009. 290,000 compounds, 0.36% hits. HTRF SUMOylation assay, SAE1/SAE2 + UBC9. SUMO-conjugating enzyme UBC9 (Homo sapiens), P63279. inhibition, % at 35 µM; in the data active = inhibition above about 50%, passing the limit was not always enough
Casp6 inh = human caspase-6 inhibitors, primary screen, biochemical, VEID-R110 fluorescence, single point, set 2. 350,000 compounds, 0.53% hits. inhibition, % at 12.5 µM. P55212. purified caspase-6, Z-VEID-R110 cleavage fluorescence;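 active = mean inhibition across replicates at least about 35%, with every replicate also reaching that limit, limit read from the data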
NSD2 inh = NSD2 histone methyltransferase inhibitors, primary screen, biochemical, AlphaScreen, single concentration, set 2; Histone-lysine N-methyltransferase NSD2 (Homo sapiens), O96028; NSD2 peptide methylation, 120 min; inhibition, % at 12.5 µM; 310,000 compounds, 0.54% hits; AID 743445, 2014; in the data active = inhibition above about 50%
SIRT5 inh = SIRT5 desuccinylase inhibitors, primary screen, biochemical, fluorescence imaging, single point, set 5 | NAD-dependent protein deacylase sirtuin-5, mitochondrial (Homo sapiens), Q9NXA8 | Purified SirT5, succinyl-peptide AMC, trypsin-coupled fluorescence | inhibition, % at 15 µM | 330,000 compounds, 1.1% hits; in the data active = inhibition above about 15%
Large screens that a line does not name were inactive. Rows were chosen to be rich in hits. Some 1.6% of all compounds tested hit in one or more screens of this group.

C[C@@H]1CN([C@@H](C)CO)C(=O)Cc2cc(NC(=O)Cc3cn(C)c4ccccc34)ccc2O[C@@H]1CN(C)Cc1ccc(-c2ccccc2)cc1	SIRT5 inh 15 (no result: SUMO HTRF inh, NSD2 inh)
Cc1ccc(C)c(N2CCN(C(=O)CCS(=O)(=O)c3ccc4c(c3)NC(=O)CO4)CC2)c1	Casp6 inh 71
COCC(=O)N1C[C@H](C)[C@H](OC)CN(C)C(=O)c2ccc(NC(=O)c3cc(C)on3)cc2OC[C@H]1C	none (no result: SUMO HTRF inh, NSD2 inh)
O=C(O)c1ccc(N/N=C/C=C/c2ccc([N+](=O)[O-])o2)cc1	Casp6 inh 75, SIRT5 inh 15 (no result: NSD2 inh)
C[C@@H]1CCCCO[C@H](CN(C)CC2CC2)[C@@H](C)CN([C@H](C)CO)C(=O)c2cc(NS(=O)(=O)c3ccccc3)ccc2O1	none (no result: SUMO HTRF inh, NSD2 inh)
O=C(COC(=O)Cc1ccc(F)cc1)NCc1ccco1	none
COc1cccc(C2Nc3ccc4ccccc4c3C3=C2C(=O)CCC3)c1O (stereo unspecified)	SIRT5 inh 22
COc1ccccc1Oc1c(C)oc2c(CN3CCOCC3)c(O)ccc2c1=O	none
N=C1CCC(=N)c2c1c(O)c1ccccc1c2O	SUMO HTRF inh 63, NSD2 inh 66 (no result: Casp6 inh, SIRT5 inh)
CN1CCN(CC(=O)Nc2ccc(Cl)cc2Cl)CC1	Casp6 inh 43
Cc1cc(C)cc(NC(=O)CSc2ccc(-c3cccs3)nn2)c1	SIRT5 inh 22
COc1ccc(S(=O)(=O)Nc2ccc3c(c2)C(=O)N([C@H](C)CO)C[C@@H](C)[C@H](CN(C)S(=O)(=O)c2ccccc2)OCCCC[C@H](C)O3)cc1	SIRT5 inh 25 (no result: SUMO HTRF inh, NSD2 inh)
O=C(NCCCn1ccnc1)c1ccc(NS(=O)(=O)c2ccc(Cl)c(Cl)c2)cc1	SIRT5 inh 20 (no result: SUMO HTRF inh)
CC12CCC(=O)N1C(C(=O)Nc1nc(-c3ccc(F)c(F)c3)cs1)CS2 (stereo unspecified)	SIRT5 inh 15 (no result: SUMO HTRF inh)
CCCN(C)C[C@@H]1Oc2ncc(-c3cccc(C#N)c3)cc2C(=O)N([C@H](C)CO)C[C@@H]1C	none (no result: SUMO HTRF inh, NSD2 inh)
O=C(Cn1cncn1)NCCCc1ccccc1	Casp6 inh 75 (no result: SIRT5 inh)
COc1ccc(CN(C(=O)Cn2nnc(-c3ccc(C)o3)n2)C(C(=O)NCC2CCCO2)c2ccco2)cc1 (stereo unspecified)	SIRT5 inh 112 (no result: NSD2 inh)
OC[C@H]1[C@H](c2ccc(-c3ccccc3)cc2)[C@@H]2CN(CCC(F)(F)F)CCCCN12	SIRT5 inh 27 (no result: SUMO HTRF inh, NSD2 inh)
N=C1/C(=C\c2ccc(-c3cc(Cl)cc(Cl)c3)o2)C(=O)N=C2SC=C(c3ccccc3)N12	none (no result: Casp6 inh, SIRT5 inh)
CCOc1cc(/C=C2\NC(=S)N(C)C2=O)ccc1OCc1ccc(C(=O)O)cc1	none
Cc1cc2nc3s/c(=C/c4ccc(-c5ccccc5C(=O)O)o4)c(=O)n3c2cc1C	Casp6 inh 36
COc1ccccc1NC(=O)N[C@@H]1CC[C@H](CCn2cc(-c3ccccc3)nn2)O[C@H]1CO	none (no result: SUMO HTRF inh, NSD2 inh)
CC(C)(C)[S@@](=O)N1Cc2cc(C(=O)NCCc3ccncc3)nc(-c3cccc(-c4ccccc4)c3)c2[C@H]1CCO	none (no result: SUMO HTRF inh, NSD2 inh)
Cc1ccc(S(=O)(=O)N(C)C[C@@H]2Oc3ccc(N(C)C)cc3C(=O)N([C@H](C)CO)C[C@H]2C)cc1	none (no result: SUMO HTRF inh, NSD2 inh)
CN(C)C(=O)[C@@H]1[C@@H](CO)[C@@H]2Cn3c(ccc(-c4ccccc4)c3=O)[C@H]1N2CCc1ccccc1	SIRT5 inh 29 (no result: SUMO HTRF inh, NSD2 inh)
Cc1cccc(OCC(=O)NNC(=O)C2CCCCC2C(=O)O)c1 (stereo unspecified)	SIRT5 inh 37
O=C(COC(=O)/C=C/c1cccs1)Nc1cccc(S(=O)(=O)N2CCCC2)c1	SIRT5 inh 15
CC(C)C#Cc1cnc2c(c1)C(=O)N([C@H](C)CO)C[C@H](C)[C@H](CN(C)C(=O)Nc1ccccc1)O2	none (no result: SUMO HTRF inh, NSD2 inh)
O=S1(=O)CC(N2CCC(c3ccccc3)CC2)CN1Cc1ccccc1 (stereo unspecified)	SIRT5 inh 37 (no result: SUMO HTRF inh, NSD2 inh)
CCCCC(=O)NC(c1ccc(C(C)C)cc1)c1ccc2cccnc2c1O (stereo unspecified)	none
C[C@@H]1CN([C@@H](C)CO)C(=O)c2ccccc2-c2ccccc2CO[C@H]1CN(C)C(=O)Nc1ccc(F)cc1	none (no result: SUMO HTRF inh, NSD2 inh)
C[C@H](CO)N1C[C@H](C)[C@H](CN(C)C(=O)Nc2ccccc2)Oc2ncc(C#CC3CCCCC3)cc2C1=O	none (no result: SUMO HTRF inh, Casp6 inh, NSD2 inh)
O=C(C[C@@H]1CC[C@@H]2[C@H](COC[C@@H](O)CN2C(=O)Nc2ccc(F)cc2)O1)NCCc1ccncc1	none (no result: SUMO HTRF inh, NSD2 inh)
